The nature of assay [1]: Viability counterscreen for antagonist of constitutive androstane receptor (CAR) against the NCATS DSHEA and TCM libraries (AID 1794837).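 Note: compound exposure lasted 24 h before viability reading; 0% is about no effect.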 An outline of the steps: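 Viability was measured by CellTiter-Fluor fluorescence (405/540 nm, 1 hr) in HepG2-CYP2B6-hCAR cells. Cells were co-treated 24 hr with 48 uM CITCO (final), antagonist mode, and test substances.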
A general note: A counterscreen serves to expose hits that act by an unwanted route or on another target.

Assay [2] can be described thus: Viability counterscreen for agonist of constitutive androstane receptor (CAR) against the NCATS DSHEA and TCM libraries (AID 1794838). Note: 0% is about no effect. In short, it runs like this: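 Cell viability, from CellTiter-Fluor fluorescence (405/540 nm), was scored after a 24 h, 37C exposure of HepG2 cells carrying CYP2B6 reporter and hCAR to test substances in presence of 0.75 uM PK11195.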

The target in assay [3] is Nuclear receptor subfamily 1 group I member 3 (Homo sapiens) (UniProt Q14994). Nature of the assay: Primary qHTS for agonist of constitutive androstane receptor (CAR) against the NCATS DSHEA and TCM libraries (AID 1794839).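 Note: HepG2 cells expressing human CAR with a CYP2B6 reporter plus PK11195 antagonist; luciferase reporter luminescence read with ONE-Glo; 0% is about no effect.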 In short, it runs like this: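 Agonist mode in presence of hCAR antagonist PK11195 (0.75 µM final): test substances, 24 h, 37 °C, on HepG2-CYP2B6-hCAR cells. Same-well readouts: fluorescence viability, then ONE-Glo luminescence; CITCO as reference agonist.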
On the technique in general: In qHTS, concentration-response curves come from the screen itself.

A short description of assay [4]: HepG2 viability counterscreen (readout 2: ATP content) against the NCATS DSHEA and TCM libraries (AID 1794840).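 Note: HepG2 cells exposed to substances for about 24 h; 0% is about no effect.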 In short, it runs like this:
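Readout 1: cellular protease activity, GF-AFC substrate (25 uM final, 30 min, fluorescence 380/510 nm). Readout 2: ATP content by CellTiter-Glo luminescence after 30 min at RT. Both follow ~24 h exposure of HepG2 cells (1,000/well) to substances.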

Assay [5] has as its target Cytochrome P450 3A4 (Homo sapiens) (UniProt P08684). In words: qHTS for inhibitors of CYP3A4 against the NCATS DSHEA and TCM libraries (AID 1919971). Note: potency is the fitted concentration of half-maximal effect. An outline of the steps: (§1)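 Isoform-specific enzyme and substrate levels; enzyme-free wells as background. Reaction: 1x NADPH regenerating system, 30-45 min, room temperature, shielded from light; luminescent detection reagent added, 30 min.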

Assay [6] has as its target Cytochrome P450 2D6 (Homo sapiens) (UniProt P10635). In words: qHTS for inhibitors of CYP2D6 against the NCATS DSHEA and TCM libraries (AID 1919972). Note: % is set by controls: 0 for no effect and ±100 for the full control effect. In short, it runs like this: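 qHTS, concentration–response format with most substances from 19.5 nM. CYP2D6 + pro-luciferin substrate, 15 min with compound, then 1x NADPH regen, 30–45 min RT dark. Glo detection 30 min, luminescence. Quinidine control.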

Assay [7] addresses Cytochrome P450 2C9 (Homo sapiens) (UniProt P11712). Nature of the assay: qHTS for inhibitors of CYP2C9 against the NCATS DSHEA and TCM libraries (AID 1919973). Note: potency is the fitted concentration of half-maximal effect. In short, it runs like this:
as §1

Assay [8] deals with Cytochrome P450 2C19 (Homo sapiens) (UniProt P33261). Nature of the assay: qHTS for inhibitors of CYP2C19 against the NCATS DSHEA and TCM libraries (AID 1919974).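 Note: luminescence from luciferin released by CYP2C19 oxidation of a pro-luciferin substrate.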 Note: potency is the fitted concentration of half-maximal effect. An outline of the steps: as §1
The nature of assay [9]: KB-3-1 P-gp reporter qHTS against the NCATS DSHEA and TCM libraries (AID 1919975). Note: 0% is about no effect. In short, it runs like this:
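Cell viability by CellTiter-Glo luminescence following ~72 h compound exposure (concentration-response). Uses parental, non-P-gp-overexpressing KB-3-1 line, 500 cells/well in DMEM/10% FBS, attached ~4 h before dosing.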

The target of assay [10] is Cytochrome P450 1A2 (Homo sapiens) (UniProt P05177). Nature of the assay: qHTS for inhibitors of CYPIA2 against the NCATS DSHEA and TCM libraries (AID 1919976).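 Note: light from luciferin formed by CYP1A2 from a pro-luciferin substrate; series mostly up to about 37 µM; % is set by controls: 0 for no effect and ±100 for the full control effect.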 An outline of the steps:
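Furafylline served as the plate control. Compounds met CYP1A2 and pro-luciferin substrate 15 min before NADPH regeneration solution (1x) was added; after 30-45 min at RT, P450-Glo reagent was added for 30 min and luminescence was measured.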

A short description of assay [11]: qHTS Counterscreen for compound interference against the NCATS DSHEA and TCM libraries (AID 1919978).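 Note: compounds preincubated with 1 µM D-luciferin or buffer before detection reagent; % of control where 0% means no effect.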 Conditions: firefly luciferase detection reagent interference, luminescence. An outline of the steps:
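With 1 uM D-luciferin or phosphate buffer only, compounds at final 19.5 nM–39.8 uM were incubated for 15 min at room temperature. Luciferase detection reagent was then added, and luminescence was measured after a further 30 min at room temperature.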

The nature of assay [12]: Dual reporter qHTS for agonist of Pregnane X Receptor (hPXR) against the NCATS DSHEA and TCM libraries: Fluorescence readout (AID 1920058). Note: 0% is about no effect. An outline of the steps:
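In this qHTS counter-read, reporter-bearing HepG2 cells in charcoal-stripped serum received substances for approximately 24 h before viability was assessed fluorometrically with CellTiter-Fluor.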

Assay [13] deals with Nuclear receptor subfamily 1 group I member 2 (Homo sapiens) (UniProt O75469). Nature of the assay: Dual reporter qHTS for agonist of Pregnane X Receptor (hPXR) against the NCATS DSHEA and TCM libraries: Luminescence readout (AID 1920059). Note: potency is the fitted concentration of half-maximal effect. In short, it runs like this:
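Luminescent PXR reporter read (ONE-Glo) after a CellTiter-Fluor viability read, following 24 h, 37C treatment of HepG2 cells stably carrying hPXR-Luc.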

For assay [14] the target is unchanged. Nature of the assay: Dual reporter qHTS for antagonist of Pregnane X Receptor (hPXR) against the NCATS DSHEA and TCM libraries: Luminescence Readout (AID 1920060).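 Note: HepG2 cells carrying hPXR luciferase reporter stimulated with rifampicin at 2 µM; 0% is about no effect.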 An outline of the steps: (§2)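 Antagonist mode: rifampicin 2 uM final co-added with compounds to hPXR-LucHepG2 cells for 24 h at 37C. Viability by CellTiter-Fluor, Ex/Em 405/540 nm, 1 h; reporter by ONE-Glo luminescence.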

Assay [15] is described as follows: Dual reporter qHTS for antagonist of Pregnane X Receptor (hPXR) against the NCATS DSHEA and TCM libraries: Fluorescence Readout (AID 1920061). Note: 0% is about no effect. An outline of the steps:
as §2

Values without a mark were called inactive. Results filed as inconclusive are left out. Activity calls are given as the source filed them. Calls come from the whole dose curve; as a rule, active = well fitted curve in the direction sought with a large enough effect; inconclusive = small, poorly fitted or top-dose-only effect, or another doubt; inactive = no such curve, though single readings can be large; an effect the other way counts as inactive or inconclusive.

Sequence of Nuclear receptor subfamily 1 group I member 2 (Homo sapiens) (O75469 whole entry, looked up): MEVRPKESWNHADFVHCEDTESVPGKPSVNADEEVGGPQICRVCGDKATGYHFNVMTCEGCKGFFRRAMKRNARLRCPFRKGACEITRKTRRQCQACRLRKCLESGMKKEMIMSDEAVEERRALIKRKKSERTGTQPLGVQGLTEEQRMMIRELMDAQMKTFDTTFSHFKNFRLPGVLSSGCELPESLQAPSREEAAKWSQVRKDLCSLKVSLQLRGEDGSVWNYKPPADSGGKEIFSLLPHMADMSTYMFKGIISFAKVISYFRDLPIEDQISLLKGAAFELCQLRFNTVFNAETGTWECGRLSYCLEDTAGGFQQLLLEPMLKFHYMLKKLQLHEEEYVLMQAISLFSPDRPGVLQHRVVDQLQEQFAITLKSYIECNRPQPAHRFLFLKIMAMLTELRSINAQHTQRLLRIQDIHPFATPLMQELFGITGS
Sequence of Cytochrome P450 1A2 (Homo sapiens) (P05177 whole entry, looked up): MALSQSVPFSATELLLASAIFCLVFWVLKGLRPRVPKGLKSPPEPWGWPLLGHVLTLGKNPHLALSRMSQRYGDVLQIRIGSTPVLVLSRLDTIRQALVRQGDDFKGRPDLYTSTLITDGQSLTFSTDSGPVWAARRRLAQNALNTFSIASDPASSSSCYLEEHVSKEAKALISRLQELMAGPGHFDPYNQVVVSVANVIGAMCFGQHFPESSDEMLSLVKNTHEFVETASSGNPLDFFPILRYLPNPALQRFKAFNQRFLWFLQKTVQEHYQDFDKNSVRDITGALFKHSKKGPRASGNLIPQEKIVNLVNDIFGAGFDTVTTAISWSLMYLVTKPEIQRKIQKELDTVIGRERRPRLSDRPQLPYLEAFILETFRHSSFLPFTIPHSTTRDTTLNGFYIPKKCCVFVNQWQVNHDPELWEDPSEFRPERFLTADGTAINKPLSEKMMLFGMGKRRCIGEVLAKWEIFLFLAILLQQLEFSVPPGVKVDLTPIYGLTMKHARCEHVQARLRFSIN
Sequence of Nuclear receptor subfamily 1 group I member 3 (Homo sapiens) (Q14994 whole entry, looked up): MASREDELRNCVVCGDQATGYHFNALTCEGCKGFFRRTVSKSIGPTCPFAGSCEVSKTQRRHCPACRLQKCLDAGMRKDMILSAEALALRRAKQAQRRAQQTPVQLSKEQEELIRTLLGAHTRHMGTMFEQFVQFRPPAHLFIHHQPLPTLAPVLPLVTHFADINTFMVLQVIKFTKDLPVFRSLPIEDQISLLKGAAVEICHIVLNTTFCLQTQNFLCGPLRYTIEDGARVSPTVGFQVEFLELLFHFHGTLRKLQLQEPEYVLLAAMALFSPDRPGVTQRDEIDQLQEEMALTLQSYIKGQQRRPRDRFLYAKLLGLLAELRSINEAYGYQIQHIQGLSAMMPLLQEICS
Sequence of Cytochrome P450 2C19 (Homo sapiens) (P33261 whole entry, looked up): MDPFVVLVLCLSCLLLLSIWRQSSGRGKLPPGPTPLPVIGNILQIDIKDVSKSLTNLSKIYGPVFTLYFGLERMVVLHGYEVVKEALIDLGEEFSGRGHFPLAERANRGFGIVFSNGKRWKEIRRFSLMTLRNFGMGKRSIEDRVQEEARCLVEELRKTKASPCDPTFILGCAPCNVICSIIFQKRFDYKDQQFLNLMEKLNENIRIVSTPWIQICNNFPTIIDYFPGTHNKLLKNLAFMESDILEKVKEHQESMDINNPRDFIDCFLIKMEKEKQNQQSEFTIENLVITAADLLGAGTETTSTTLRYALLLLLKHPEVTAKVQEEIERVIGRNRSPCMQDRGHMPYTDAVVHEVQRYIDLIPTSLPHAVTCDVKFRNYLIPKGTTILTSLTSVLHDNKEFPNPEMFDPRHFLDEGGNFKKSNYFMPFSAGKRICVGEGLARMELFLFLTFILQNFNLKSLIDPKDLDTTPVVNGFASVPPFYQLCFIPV
Sequence of Cytochrome P450 2C9 (Homo sapiens) (P11712 whole entry, looked up): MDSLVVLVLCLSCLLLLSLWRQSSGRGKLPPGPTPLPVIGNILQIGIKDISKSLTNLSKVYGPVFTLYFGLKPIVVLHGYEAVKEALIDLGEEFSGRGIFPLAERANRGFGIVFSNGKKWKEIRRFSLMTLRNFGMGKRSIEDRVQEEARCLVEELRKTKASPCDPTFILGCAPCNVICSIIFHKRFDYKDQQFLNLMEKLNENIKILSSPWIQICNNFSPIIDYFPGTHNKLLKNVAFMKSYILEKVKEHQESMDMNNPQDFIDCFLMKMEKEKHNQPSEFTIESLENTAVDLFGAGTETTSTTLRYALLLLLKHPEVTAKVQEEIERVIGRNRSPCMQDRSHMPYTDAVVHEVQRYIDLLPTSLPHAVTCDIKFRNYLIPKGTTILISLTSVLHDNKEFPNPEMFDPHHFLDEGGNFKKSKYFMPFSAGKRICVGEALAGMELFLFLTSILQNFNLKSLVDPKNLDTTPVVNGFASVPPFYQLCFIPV
Sequence of Cytochrome P450 3A4 (Homo sapiens) (P08684 whole entry, looked up, canonical isoform): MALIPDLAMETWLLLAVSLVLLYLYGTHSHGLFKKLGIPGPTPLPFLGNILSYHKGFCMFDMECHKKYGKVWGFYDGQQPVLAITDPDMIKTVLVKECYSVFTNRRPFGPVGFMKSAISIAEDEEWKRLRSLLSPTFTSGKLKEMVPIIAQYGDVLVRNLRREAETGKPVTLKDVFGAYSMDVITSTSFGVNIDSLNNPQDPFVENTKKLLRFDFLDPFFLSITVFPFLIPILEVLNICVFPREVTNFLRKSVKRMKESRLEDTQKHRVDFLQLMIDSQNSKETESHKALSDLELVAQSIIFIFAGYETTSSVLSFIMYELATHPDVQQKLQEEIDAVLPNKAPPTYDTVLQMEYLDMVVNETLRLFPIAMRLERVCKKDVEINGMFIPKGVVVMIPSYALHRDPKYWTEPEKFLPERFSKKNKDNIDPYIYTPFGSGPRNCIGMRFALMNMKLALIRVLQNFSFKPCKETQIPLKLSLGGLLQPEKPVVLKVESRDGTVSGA
Sequence of Cytochrome P450 2D6 (Homo sapiens) (P10635 whole entry, looked up): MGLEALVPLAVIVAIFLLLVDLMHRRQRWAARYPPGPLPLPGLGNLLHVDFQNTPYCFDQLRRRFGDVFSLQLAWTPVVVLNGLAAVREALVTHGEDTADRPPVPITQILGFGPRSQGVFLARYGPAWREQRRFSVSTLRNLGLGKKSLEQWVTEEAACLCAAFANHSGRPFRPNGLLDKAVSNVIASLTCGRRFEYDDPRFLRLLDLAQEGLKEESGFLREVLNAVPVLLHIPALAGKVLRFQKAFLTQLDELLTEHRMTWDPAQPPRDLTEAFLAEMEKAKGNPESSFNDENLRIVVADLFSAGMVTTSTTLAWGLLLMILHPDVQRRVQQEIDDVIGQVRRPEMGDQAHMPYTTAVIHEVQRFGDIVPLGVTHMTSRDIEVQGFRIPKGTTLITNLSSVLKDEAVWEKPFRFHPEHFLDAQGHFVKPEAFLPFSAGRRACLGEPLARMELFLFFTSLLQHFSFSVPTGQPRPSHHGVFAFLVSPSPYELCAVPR

`C=C1CC[C@H](O)C/C1=C\C=C1/CCC[C@]2(C)[C@@H]([C@H](C)CC[C@H](C)C(C)C)CC[C@@H]12`: the molecule was classed as inactive in assay [1], in assay [2], in assay [4], in assay [9], in [12] and in [14]. Besides, in [15], the call was inactive. Besides, the Potency result in assay [3], in assay [6] and in assay [10] was “inactive” in each case. The Potency in [5] was 15.8 µM (active); in assay [7], 10 µM (active); in [8] it was 22.4 µM (active); in assay [13], 28.2 µM (active). Moreover, the max response in assay [11] is -0.676%.

Regarding `C=C1C[C@]23CC[C@H]4[C@@](C)(CCC[C@@]4(C)C(=O)O)[C@@H]2CC[C@@]1(O[C@@H]1O[C@H](CO)[C@@H](O)[C@H](O)[C@H]1O[C@@H]1O[C@H](CO)[C@@H](O)[C@H](O)[C@H]1O)C3`, the outcome in assay [1], in [2], in assay [4], in assay [9], in assay [12] and in [14] was inactive. Moreover, in [15], the call was inactive. In addition, the Potency result in assay [3], in [5], in [6], in [7], in assay [8] and in [10] was “inactive” each time. Also, the Potency result in assay [13] was “inactive”.

The values are drawn from PubChem BioAssay (NCATS).
